Experiments:
Test in all cases: relative growth (AUC of 72 h growth curve relative to DMSO control, dAUC) (ratio); higher = more growth (less inhibition), active = hit call of the paper
Conditions in all cases: 20 µM;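 active = growth AUC significantly below the DMSO wells by Dunnett test; inactive = the rest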
[1] = tested on: Aeromonas 1 (Aeromonas sp. AE235)
In short: (§1)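 Whole sediment communities and bacterial isolates from Icelandic stream sediments and Silwood Park soil were brought to carrying capacity in Luria–Bertani medium. They were then diluted 1:100 into 96-well plates with each chemical at 20 µM in 1% DMSO, and A600 was recorded every hour for 72 h. The area under each growth curve, integrated by spline, was averaged across three biological replicates. This figure, divided by the mean of the DMSO controls, gives relative growth (dAUC).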

[2] = tested on: Aeromonas 2 (Aeromonas sobria)
In short: as §1

[3] = tested on: Aeromonas 3 (Aeromonas popoffii)
In short: as §1

[4] = tested on: Argrobacterium 1 (Agrobacterium sp.)
In short: as §1

[5] = tested on: Arthrobacter 1 (Arthrobacter humicola)
In short: as §1

[6] = tested on: Arthrobacter 2 (Arthrobacter humicola)
In short: as §1

[7] = tested on: Arthrobacter 3 (Arthrobacter sp.)
In short: as §1

[8] = tested on: Community 4
In short: as §1

[9] = tested on: Community 6
In short: as §1

[10] = tested on: Community 7
In short: as §1

[11] = tested on: Community 8
In short: as §1

[12] = tested on: Community 9
In short: as §1

[13] = tested on: Flavobacterium 1 (Flavobacterium glaciei)
In short: as §1

[14] = tested on: Flavobacterium 2 (Flavobacterium succinicans)
In short: as §1

[15] = tested on: Hymenobacter 1 (Hymenobacter glaciei)
In short: as §1

[16] = tested on: Microbacterium 1 (Microbacterium arborescens)
In short: as §1

[17] = tested on: Neobacillus 1 (Neobacillus soli)
In short: as §1

[18] = tested on: Oryzobacter 1 (Oryzobacter terrae)
In short: as §1

[19] = tested on: Paenibacillus 1 (Paenibacillus castaneae)
In short: as §1

Measured: relative growth

CC1(C)C(C=C(Cl)Cl)C1C(=O)OC(C#N)c1cccc(Oc2ccccc2)c1 (configuration not stated)
inactive: [1] 0.976 | [2] 1.04 | [3] 1.08 | [4] 1.07 | [5] 1.28 | [6] 0.971 | [7] 1.03 | [8] 1.1 | [9] 1.12 | [10] 0.963 | [11] 1.08 | [12] 1.12 | [13] 0.979 | [14] 1.05 | [15] 1.08 | [16] 1.03 | [17] 1.02 | [18] 1.07 | [19] 1

CC(C)N1C(=O)N(c2ccccc2)CS/C1=N\C(C)(C)C
active: [6] 0.59
inactive: [1] 1.04 | [2] 1.1 | [3] 1.01 | [4] 1.07 | [5] 0.994 | [7] 0.868 | [8] 1.02 | [9] 1.02 | [10] 1.09 | [11] 1.08 | [12] 1.03 | [13] 0.891 | [14] 0.947 | [15] 1.06 | [16] 1.07 | [17] 0.906 | [18] 0.973 | [19] 1

CSc1nc(NC(C)C)nc(NC(C)C)n1
inactive: [1] 0.966 | [2] 0.971 | [3] 0.983 | [4] 1.03 | [5] 1.03 | [6] 0.956 | [7] 1.07 | [8] 0.933 | [9] 0.922 | [10] 1.02 | [11] 0.97 | [12] 0.97 | [13] 1.02 | [14] 0.946 | [15] 0.914 | [16] 1.02 | [17] 0.987 | [18] 0.978 | [19] 0.877

CS(=O)(=O)NC(=O)c1cc(Oc2ccc(C(F)(F)F)cc2Cl)ccc1[N+](=O)[O-]
inactive: [1] 1.02 | [2] 1.02 | [3] 1.03 | [4] 1.02 | [5] 0.905 | [6] 1.07 | [7] 1.05 | [8] 1.02 | [9] 1.03 | [10] 1.04 | [11] 1.05 | [12] 1.07 | [13] 1.06 | [14] 1.02 | [15] 1.04 | [16] 1.03 | [17] 1.02 | [18] 0.957 | [19] 1.03

CC(C)(C)c1ccc(CSc2cnn(C(C)(C)C)c(=O)c2Cl)cc1
inactive: [1] 1.02 | [2] 0.975 | [3] 1.03 | [4] 1.01 | [5] 1.02 | [6] 0.875 | [7] 0.98 | [8] 1.01 | [9] 1.04 | [10] 1.12 | [11] 1.03 | [12] 0.994 | [13] 0.923 | [14] 1 | [15] 1.01 | [16] 1.08 | [17] 0.915 | [18] 1.04 | [19] 0.971

CC1=NNC(=O)N(/N=C/c2cccnc2)C1
inactive: [1] 1.04 | [2] 1.04 | [3] 1.04 | [4] 0.954 | [5] 1.13 | [6] 1.13 | [7] 1.05 | [8] 1.1 | [9] 1.14 | [10] 0.897 | [11] 0.918 | [12] 1.2 | [13] 1.04 | [14] 1.05 | [15] 1.12 | [16] 1 | [17] 1.16 | [18] 1.01 | [19] 1.06

COC(=O)Nc1nc2ccccc2[nH]1
inactive: [1] 1.01 | [2] 0.956 | [3] 0.973 | [4] 0.992 | [5] 1.04 | [6] 1.05 | [7] 1.12 | [8] 1.02 | [9] 0.998 | [10] 0.965 | [11] 0.959 | [12] 1.04 | [13] 1.13 | [14] 1 | [15] 1.01 | [16] 0.974 | [17] 1.13 | [18] 1.07 | [19] 0.946

CC(C)OC(=O)C(C(=O)OC(C)C)=C1SCCS1
inactive: [1] 0.961 | [2] 0.967 | [3] 0.993 | [4] 1.02 | [5] 1.02 | [6] 0.922 | [7] 0.975 | [8] 0.901 | [9] 0.886 | [10] 1.15 | [11] 1 | [12] 0.964 | [13] 0.993 | [14] 0.947 | [15] 1.09 | [16] 1.02 | [17] 1.01 | [18] 1.12 | [19] 0.965

CN/C(=N\[N+](=O)[O-])NCc1cnc(Cl)s1
inactive: [1] 1 | [2] 0.976 | [3] 0.985 | [4] 0.98 | [5] 0.983 | [6] 0.841 | [7] 0.873 | [8] 0.981 | [9] 0.914 | [10] 1.06 | [11] 1 | [12] 0.871 | [13] 0.869 | [14] 0.939 | [15] 0.958 | [16] 0.983 | [17] 0.85 | [18] 1.05 | [19] 0.961

CCOC(=O)OC1=C(c2cc(C)ccc2C)C(=O)N[C@]12CC[C@@H](OC)CC2
inactive: [1] 0.965 | [2] 0.981 | [3] 1.01 | [4] 1.03 | [5] 1.17 | [6] 1.03 | [7] 0.986 | [8] 1.14 | [9] 1.02 | [10] 1.03 | [11] 0.995 | [12] 1.03 | [13] 1.08 | [14] 1.05 | [15] 0.987 | [16] 1.01 | [17] 1.09 | [18] 1.05 | [19] 1.01

Oc1ccccc1-c1ccccc1
inactive: [1] 1.01 | [2] 0.967 | [3] 1.01 | [4] 0.914 | [5] 0.929 | [6] 0.866 | [7] 0.964 | [8] 0.851 | [9] 0.973 | [10] 1.12 | [11] 0.988 | [12] 0.974 | [13] 0.75 | [14] 0.946 | [15] 0.951 | [16] 1.04 | [17] 0.9 | [18] 1.12 | [19] 0.888

O=C1C2CC=CCC2C(=O)N1SC(Cl)(Cl)Cl (configuration not stated)
inactive: [1] 0.905 | [2] 1.01 | [3] 0.983 | [5] 0.95 | [6] 0.769 | [7] 0.919 | [8] 0.671 | [10] 0.95 | [11] 0.794 | [13] 0.948 | [14] 0.9 | [15] 0.968 | [16] 1 | [17] 0.917 | [18] 0.991 | [19] 1.06
active: [4] 0.74 | [9] 0.614 | [12] 0.473

COCC(C)N(C(=O)CCl)c1c(C)csc1C (configuration not stated)
inactive: [1] 0.991 | [2] 0.984 | [3] 0.964 | [4] 1.02 | [5] 0.907 | [6] 0.814 | [7] 1.05 | [8] 0.913 | [9] 0.975 | [10] 0.996 | [11] 1.01 | [12] 1.01 | [13] 0.948 | [14] 1.01 | [15] 0.962 | [16] 1.04 | [17] 0.98 | [18] 0.982 | [19] 0.961

From the supplement of paper PMC12067926
